Reference: the supplement of paper PMC6555819

These sequences were tested on VDR:RXRa (NR concentration 270 nM, RXRa partner concentration 90 nM) (assay: PBM binding z-score (relative to random genomic background probes); higher = stronger binding; sequences stand for … in GC…GCGATTGACAGCGTAGAATGAAGG).
Protocol: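 Protein-binding microarray (Agilent 4x180K custom design, double-stranded 60-nt probes: 5' GC cap, 34-nt variable region, 24-nt constant primer region; full probe sequence given). Purified or IVT nuclear receptor:RXRα heterodimers (3:1 NR:RXRα, mostly 270:90 nM) or homodimers were incubated for 1 h in PBS with 2% milk and no ligand, then detected with Alexa488 antibodies. Fluorescence from o1-orientation probes (~5 replicates averaged) was converted to z-scores against 500 random hg19 background probes. Variable regions are seed direct-repeat (DR0–DR5) sites, all their single-nucleotide variants and half-site ablations.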

Sequence	PBM binding z-score
GTGACTGGGGCAAAGCAGGTTACCATAAGGTTGG	0.488
TCGATTAGTTGAAGGGCAACCGACGAGTCCGTTT	0.389
GATAGCAGGCCATTTGGGTCACTCAATGACGGGC	1.07
CGTCCTAGGTCAAAGGTCAGTGAAGAGATGACGG	5.56
CGTCCCAGGTCATAGGAGGTCAGTGAAGACAGAT	6.01
ATCTCTAGGTAAAGATACTTCAGTGAATGCAAAT	0.244
TCTTGTAGATCGGCAGGTTAAGAAAGCTGGCCAA	0.405
GGAACGAGGACAAGTTGATAGCAGAGTTTGATGG	0.0641
CCTCGGAGGACAGAAGGTCAGAGCCGTCCGCTTT	0.934
TCTAGTTGGTCACGGAGGTCAGACACGACGGGTA	4.68
CGCGAAAGGTCGTGCTCAGGTGAGTATACCAAAC	3.57
GCTATTAGTTGAAAGGGCAATCGAATGATTCTCG	0.219
AGTCAAAGTTCAGGACGAAGTAACGTAAAGCACG	2
TCATATAGGTAAATGCTAGTTGAAAGTCCGATCT	1.07
TATAGTTGGTCAAAGGTCACACACTCGAAATGCG	5.53
CAAACTAGGTCAGGAAAGGTCAAAGTCGAATGAC	6.31
CTCGAAAGGTCGTGCTCAGGTGAGTATTCCAAAC	3.26
AGTCGAAGTTCAGGACGAGGTAACGTAAAGCACG	1.15
ATCGCTAGGTAACAAGTTCAGTGAAAGAGAGGAC	1.42
TCTAGTAGATCAGCAGGTTAAGAAAGCTGGCCAA	0.524

Sequence	PBM binding z-score
TAGCCTAGGTCATGGGCCAGTAGACCACGCGAAC	1.85
CGAACTAGGTCATCCAGGACAATGAATACATTGA	4.99
CGAACGAGGGCATGAGTTGACAGCAAATGCCGAT	1.2
TTACCAAGGTGAAGGTCCTTGATCCCTCTGTAGA	0.388
CTCGAAAGGTCGTGCTCACGTGAGTATACCAAAC	3.23
CCGACTGGGGCAGAAAGGTTGCCATACCATCCGG	-0.0793
TTACCAAGGTGAGCTGAGGTCGTTGCTCCAACTC	4.1
AGTCAAAGTTCACTAGGGAACGTAAGATTCAGCT	3.85
TCCGACAGGTGAAGGTAACTCAGGTACGCAGTCG	0.225
ATACCAAGGTGGTCGTGAGGTCGTTGATACTAAC	2.79
CGAACTAGGTCATTGACAAGACAGTGAATAGTAA	1.89
CAAACTAGGTCACAGGAAGGTCAAAGTCCGCATG	5.74
TCGAGTAGGTTAGTCGTGGCATTCAGCCAACATA	-0.0269
CAGCCTAGCTCAGGGCCAGTATAGGAGGAACGTT	-0.907
GCTCGGAGGACAAAGTCAGAGCTTTGTCCGTAGA	-0.556
AATACAGGGTCACTAGGCGAGAGTAGGTACGAAT	4.12
CGTCTAAGGTCAGAGAGGTCAGTGAATGCCGAGT	7.63
ACTATTAGTTGACTTAGGACAACCGATACGACGC	0.499
TCCAGTAGGTTAGGGGCATTCAGAATGGCGTCGA	0.702
TTACCAAGGTGAGCTGAGGTCGTTGAACCAACTC	4.25
